Structures are written as SMILES. Results filed as inconclusive are left out. Activity calls are given as the source filed them. Calls follow the shape of the dose curve; as a rule, active = well fitted activation curve with a large enough effect; inconclusive = small, poorly fitted or top-dose-only effect; inactive = no such curve, though single readings can be large or run the other way.
Potency is read from the fitted curve at half-maximal effect.

The experiment can be described thus: qHTS assay for re-activators of p53 using a Luc reporter: Hit Validation. Also: nearly all actives have a fitted effect of over 75% in size. The following applies: p53-responsive luciferase reporter cells, luminescence, H1299 line expressing heat-sensitive Ala138Val p53; series mostly up to 46.1 µM. An outline of the steps:
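H1299 (p53-null) cells stably carrying p53-A138V and a BP100-luciferase reporter, 1000 cells/well, treated 24 h at 37 deg C. Compounds at several concentrations, 1:5 dilution; nocodazole control; luminescence read after 10 min with detection reagent.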
(Quantitative high-throughput screening tests each substance at several concentrations.)
Consider `O=C(/C=C/c1cccs1)Nc1ccc(Br)cn1`, for which the Potency was 1840 nM (active).
`C/C(=N\NC(=O)c1cccs1)C(C)(C)C`: the Potency entry was “inactive”.
The value for `COc1ccc(N(C(=O)Nc2ccc(Cl)cc2)C2=NCCC2)cc1` was “inactive”; that for `CCOc1ccc2c(c1)C(C)=CC(C)(C)N2S(=O)(=O)c1ccc(NC(C)=O)cc1` was “inactive”; that for `Cc1ccc(NC(=O)/C(Cl)=C/c2ccccc2)cc1C` was 2060 nM (active).
Turning to `COc1ccc2nc(NC(=O)Nc3ccccc3OC)sc2c1`, the Potency was 9200 nM (active).
The value for `CCOC(=O)C1CCN(S(=O)(=O)Cc2ccccc2)C1=O` (stereo not drawn) was “inactive”.
Regarding `COCc1[nH]nc2c1C(c1cccc(OC)c1)C(C#N)=C(N)O2` (stereo not drawn), the Potency entry is “inactive”.
Turning to `c1ccc(COc2ccc(OCCOCCn3cncn3)cc2)cc1`, the Potency is 2910 nM (active).
Turning to `CC1Cc2ccccc2N1C(=O)COC(=O)C1(c2ccccc2F)CCCC1` (stereo not drawn), the Potency entry was “inactive”.
In the case of `Cc1ccsc1/C=N/Nc1nc2ccccc2[nH]1` it was 1300 nM (active); in that of `Cc1sc(NC(=O)c2ccc(Cl)s2)c(C(N)=O)c1C`, 4110 nM (active).
The value for `CCN(CC)C(=O)CSC(=Nc1ccccc1F)NC#N` was 14600 nM (active); that for `Cc1cccc(-n2c(O)c(C=Nc3ccccc3N)c(=O)[nH]c2=O)c1` was “inactive”.
In the case of `Cc1cc2nc(-c3ccc(SCC(=O)Nc4ccc(S(=O)(=O)NC5CC5)cc4)nc3)[nH]c2cc1C` it was 2310 nM (active); in that of `CC(=O)NC1=C(Nc2ccc(N(C)C)cc2)C(=O)c2ccccc2C1=O`, 9200 nM (active).
On to `Nc1ccc(-c2cnc(-c3ccc(N)cc3)nc2)cc1`, for which the Potency was 291 nM (active).
In the case of `CN(C)/C=N/c1cnc(C(=O)c2ccc(Cl)cc2)n1C` it was 2590 nM (active).
